Reference: ChEMBL document CHEMBL3433997, “St. Jude Leishmania screening dataset” (2016)
Where “and” joins values, the source holds several entries; their conditions need not be identical. Equal values may be shown once.

What was measured:
Type in all cases: functional
[1] = molecular target: Solute carrier family 2, facilitated glucose transporter member 1 (Homo sapiens) (UniProt P11166); assay: ST_JUDE_LEISH: Cytotoxicity at 2uM final concentration against transgenic Leishmania Mexicana promastigotes LmGLUT1 that are glucose transport deficient and complemented with the human glucose transporter GLUT1. Activity is measured by DNA content using SYBR green in vitro
Chain of Solute carrier family 2, facilitated glucose transporter member 1 (Homo sapiens) (P11166 whole entry): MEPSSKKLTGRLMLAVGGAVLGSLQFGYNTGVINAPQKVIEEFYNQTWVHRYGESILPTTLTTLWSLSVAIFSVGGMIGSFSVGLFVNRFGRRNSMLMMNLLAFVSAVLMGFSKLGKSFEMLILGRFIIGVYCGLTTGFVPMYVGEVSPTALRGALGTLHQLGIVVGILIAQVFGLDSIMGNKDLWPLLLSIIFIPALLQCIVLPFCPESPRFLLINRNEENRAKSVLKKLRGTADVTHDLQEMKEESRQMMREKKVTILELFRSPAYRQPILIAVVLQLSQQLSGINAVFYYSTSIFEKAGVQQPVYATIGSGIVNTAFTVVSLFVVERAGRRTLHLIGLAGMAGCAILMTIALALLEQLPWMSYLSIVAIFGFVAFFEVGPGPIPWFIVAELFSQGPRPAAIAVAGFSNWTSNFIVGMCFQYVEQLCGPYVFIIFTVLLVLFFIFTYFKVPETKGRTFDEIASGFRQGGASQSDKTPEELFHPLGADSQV

[2] = molecular target: Hexose transporter 1 (Plasmodium falciparum) (UniProt O97467); assay: ST_JUDE_LEISH: Cytotoxicity at 2uM final concentration against transgenic Leishmania Mexicana promastigotes LmPfHT that are glucose transport deficient and complemented with the Plasmodium falciparum hexose transporter. Activity is measured by DNA content using SYBR green in vitro
[3] = molecular target: Glucose transporter (Leishmania mexicana) (UniProt O61059); assay: ST_JUDE_LEISH: Cytotoxicity at 2uM final concentration against transgenic Leishmania Mexicana promastigotes LmGT2 that are glucose transport deficient and complemented with the L. Mexicana glucose transporter 2. Activity is measured by DNA content using SYBR green in vitro

Compound	inhibition [1]	inhibition [2]	inhibition [3]
NC(=O)c1ccc(-c2ccc3ccnc(N)c3c2)cc1	7.25%	6.12%	4.88%
Cc1[nH]cc(Br)c(=O)c1-c1ccc(Oc2ccc(OC(F)(F)F)cc2)cc1	3.93%	4.74%	4.41%
CNC(=O)c1cnc(Nc2ccc(N3CCOCC3)cc2)nc1Nc1cccc(O)c1	3.92%	5.41%	-1.69%
O=C(Nc1ccc(OC2CCN(Cc3ccsc3)CC2)c(Cl)c1)c1ccc(F)cc1	4.89%	2.78%	2.62%
COc1cc(Cc2c(C)nc3nc(N)nc(N)c3c2C)c(Br)c(OC)c1OC	5.54%	8.22%	4.73%
CCOc1cc(C(=O)NCCc2ccc(Cl)c(Cl)c2)ccc1-c1nc2cc(Cl)ccc2[nH]1	1.92%	0.01%	1.26%
CCCNC(=O)C1CCN(C(c2ccc(Cl)cc2)c2ccc(Cl)cc2)CC1	-0.62%	2.95%	0.49%
Cc1nc2nc(N)nc(N)c2c(C)c1Cc1ccc(C(N)=O)cc1	1.68%	1.64%	0.21%
Cc1ccccc1C1CCN(c2ncc(C(=O)NC3CC3)cc2Cl)CC1	-1.43%	5.9%	2.12%
O=C(c1cc(-c2cccs2)n[nH]1)N1CCN(S(=O)(=O)c2ccc(Cl)s2)CC1	3.98%	1.77%	2.9%
CCN(CC)CCCOc1ccc(Nc2nccc(-c3c(-c4cccc(NC(=O)c5c(F)cccc5F)c4)nn4ccccc34)n2)cc1F	58%	56.7%	10.5%
CCNc1cc(C(=O)N[C@@H](Cc2ccccc2)[C@H](O)CNC2(C)CCCCC2)cc(N2CCCCS2(=O)=O)c1	1.96%	-0.16%	-0.26%
CC(C)NCc1cccc(-c2ccc(NC(=O)c3ccc(F)cc3)cc2)c1	3.19%	3.2%	-0.76%
Cc1nccc2c(NC(=O)N[C@@H]3CCN(c4ncc(C(F)(F)F)cc4Br)C3)cccc12	1.06%	1.71%	0.74%
Cc1cc(N[C@@H](CC(C)C)C(=O)NC2CCCC2)nc(NCCc2ccc(F)cc2)n1	3.05%	1.34%	0.03%
COc1cc2nc(NCCCN3CCCCC3)nc(NCc3ccccc3)c2cc1OC	2.96%	4.73%	-0.35%
COc1ccc(-c2ccc(S(=O)(=O)Nc3cc4c(cc3OC(C)C)CCNCC4)cc2)cc1	-2.14%	-1.7%	-2.37%
COc1cccc(C2CCN(CCN3CCC(NC(=O)c4ccc(-c5ccc(Cl)cc5)cc4)CC3)CC2)c1	-0.82%	0.69%	1.81%
COc1ccc(O)cc1Cc1cnc2nc(N)nc(N)c2c1C	-0.06%	1.16%	0.83%
COc1cc(Cc2cnc(N)nc2N)cc(OC)c1OCCNC(=O)[C@@H](N)CCC(=O)O	-0.69%	0%	0.12%
Cc1sc(NC(=O)Cc2cccc(C(F)(F)F)c2)nc1-c1cccc(Cl)c1	9.6%	8.91%	8.34%
O=C(Nc1cccc(CN2CCCN(Cc3ccsc3)CC2)c1)c1ccc(-c2ccccc2)cc1	2.55%	3.01%	1.6%
Oc1ccc2[nH]cc(C3CCN(CCCCCCCCCN4CCC(c5c[nH]c6ccc(O)cc56)CC4)CC3)c2c1	-1.57%	-1.31%	-1.9%
Cn1cncc1C(=O)Nc1ccc(-c2cccc(-c3nc4cc(C(F)(F)F)ccc4[nH]3)c2)cc1	1.53%	1.11%	2.32%

Compound	inhibition [1]	inhibition [2]	inhibition [3]
Cc1nc(NC2=NCN(CCCN3CCOCC3)CN2)nc2c(C)cccc12	8.37%	17.2%	11%
FC(F)(F)c1ccc2[nH]c(-c3ccc(-c4cccc(CN5CCCCC5)c4)cc3)nc2c1	2.89%	2.01%	0.4%
O=C(/C=N/O)Nc1ccccc1[N+](=O)[O-]	-1.31%	0.8%	0.39%
COc1ccc(CC(Cc2ccc(OC)cc2)NCC(O)c2cccc(Cl)c2)cc1 (stereo unspecified)	2.03%	0.72%	1.6%
Cc1cc(C(=O)Nc2ccc3c(c2)CCN3C2CCN(Cc3ccc4nsnc4c3)C2)no1 (stereo unspecified)	3.24%	2.32%	5.35%
Nc1n[nH]c(-c2ccccc2Nc2ccnc3cc(-c4nccs4)ccc23)n1	1.03%	0.07%	-0.15%
CCNc1cc(C(=O)N[C@@H](Cc2ccccc2)[C@H](O)CN[C@H](C)C(C)(C)C)cc(N2CCCCS2(=O)=O)c1	2.2%	1.95%	2.33%
COc1cc(NC(=O)CCCCCCCN2CCN(C)CC2)c2ncccc2c1	5.39%	3.78%	1.09%
CC1(C)N=C(N)N=C(N)N1c1ccc2ccccc2c1	3.26%	3.3%	4.01%
CN1CCN(CCCN(Cc2csc(-c3ccc(CNCc4ccccc4)cc3)n2)C(=O)Nc2cccc(Cl)c2)CC1	1.91%	-0.25%	2.48%
c1ccc2[nH]c(-c3ccc(-c4ccc(CN5CCCCC5)cc4)cc3)nc2c1	18.2%	12.9%	10.6%
Cc1ccc(C(C)C)c(Oc2cnc(NC(CO)c3ccccc3)nc2N)c1 (stereo unspecified)	9.07%	8.83%	8.45%
COc1ccc(CNC(=O)NC2CCN(c3ccnc(Nc4ccc(F)cc4)n3)CC2)cc1	0.86%	1.1%	0.64%
CCOc1cc(C(=O)N[C@@H](Cc2ccccc2)[C@H](O)CNCc2cc(OC)cc(OC)c2)cc(N2CCCC2=O)c1	9.97%	8.91%	2.86%
CC(C)c1sc(N2CCCCC2)nc1C(=O)Nc1ccc(F)cc1C(F)(F)F	2.82%	0.82%	2.35%
O=[N+]([O-])c1cccc(-c2nc3cc(C4=NC5CCCCC5N4)ccc3[nH]2)c1 (stereo unspecified)	0.61%	2.08%	1.26%
O=C(Nc1cccc(CN2CCCN(Cc3cccc(Cl)c3)CC2)c1)c1ccc(-c2ccccc2)cc1	4.82%	4.23%	0.66%
Cc1cc(N[C@@H](Cc2ccccc2)C(=O)NCCc2ccccc2)nc(NCCc2cccs2)n1	3.32%	0.76%	1.55%
Clc1ccc(CNc2nc(NCCc3c[nH]cn3)nc(Nc3ccc4c(c3)OCO4)n2)cc1	2.28%	2.3%	3.66%
O=C(NC1CCCCC1)C(c1cccs1)N(CCc1ccccc1)C(=O)c1ccco1 (stereo unspecified)	1.57%	1.89%	0.46%
CCCCCC(C)N/C(=N/c1ccccc1Br)Nc1ccc(C#N)cc1O (stereo unspecified)	2.35%	1.33%	0.92%
CC(C)CCCC(C)NC[C@@H](O)[C@H](Cc1ccccc1)NC(=O)c1cc(N2CCCC2=O)cc(N(c2ccccc2)S(C)(=O)=O)c1 (stereo partly specified)	1.85%	2.61%	1.65%
c1ccc(Oc2cccc(Nc3ccnc4ccccc34)c2)cc1	8.44%	10.4%	3.97%
CCc1nc2c(cnn2CC)c(NC2CCOCC2)c1CNC(=O)N1CCOCC1	3.81%	-1.12%	-0.36%

Compound	inhibition [1]	inhibition [2]	inhibition [3]
O=C(CCc1c[nH]cn1)Nc1cccc(-c2cccc(-c3nc4ccccc4[nH]3)c2)c1	14.3%	13.2%	11.3%
Cc1nnnn1-c1ccc(C(=O)N2CCC3(CC2)CN(Cc2ccc(Cl)c(Cl)c2)C(=O)O3)cc1	8.95%	8.51%	6.87%
COc1cccc(-c2cccc(-c3ccc(NC(=O)c4ccc([N+](=O)[O-])o4)cc3)n2)c1	66.2%	59.8%	23.3%
Cc1cc(N2CCN(CC3CCCCC3)CC2)nc(Nc2ccc(Br)cc2)n1	1.47%	3.17%	0.54%
CNC(=O)CC(=O)NCCc1ccc(Cl)cc1	-0.63%	1.17%	0.06%
CCOCc1cn(CC(=O)c2ccc(-c3ccccc3)cc2)c(C)nc1=N	-1.07%	-0.82%	-0.84%
O=[N+]([O-])c1ccccc1/C=N/Nc1ccnc2cc(Cl)ccc12	4.36%	4.22%	3.41%
O=[N+]([O-])c1ccc2ncnc(Nc3ccc(F)c(Cl)c3)c2c1	2.27%	0.68%	2.32%
Cc1ccc2c(=NN=Cc3ccc(Cl)cc3)cc(C)[nH]c2c1	4.64%	4.7%	2.66%
COc1ccc2ncc(F)c(CCN3CC(O)C(CNCc4nc5c(cc4Cl)OCC(=O)N5)C3)c2n1 (stereo unspecified)	0.46% and 5.05% and 0.19%	-1.18% and 4.64% and 0.49%	-0.57% and 3.05% and -1.68%
COc1cc2nc(NCC3CCCO3)n3nc(-c4ccccc4)nc3c2cc1OC (stereo unspecified)	8.44%	6.19%	2.53%
N=C(NCCCCCCCCNC(=N)Nc1ccc(Cl)cc1)Nc1ccc(Cl)cc1	5.92%	0.99%	8.78%
CC(C)C(C(=O)n1ncc2c3c(N)nc(N)nc3ccc21)C(C)C	87.4%	86.9%	78.4%
COc1ccc(Cl)cc1N1CCN(CCCNC(=O)c2ccc(-c3nc4cc(Cl)c(Cl)cc4[nH]3)c(C)c2)CC1	1.66%	0.9%	1.04%
CCc1cn(CC(=O)N(CCOc2ccc(-c3ccc(C(F)(F)F)cc3)cc2)CCN(CC)CC)c(SCc2ccc(F)cc2)nc1=O	0.38%	0.65%	-0.06%
Cc1cc(=NN=Cc2ccccc2F)c2cc(C(F)(F)F)ccc2[nH]1	1.67%	3.04%	0.5%
O=C(Cc1cccc2ccccc12)NC1CCN(c2ccnc3cc(Cl)ccc23)C1 (stereo unspecified)	-2.29%	-1.67%	-0.88%
CCc1ccccc1N1CCN(CCCCNC(=O)c2ccc(NC(=O)c3ccc(Cl)cc3)cc2)CC1	2.51%	2.19%	0.44%
CC(=O)Nc1cc(C(=O)Nc2cccc(-c3cccc(-c4nc5cccc(C)c5[nH]4)c3)c2)ccc1C	2.89%	2.86%	1.31%
COc1ccc(CC(=O)NC(CCN2CCC3(CC2)CN(S(C)(=O)=O)c2ccccc23)c2ccc(Cl)c(Cl)c2)cc1OC (stereo unspecified)	3.24%	3.56%	2.27%
COc1ccc(/C=C/C(=O)NCCCCCN2CCC(c3c[nH]c4ccccc34)CC2)cc1O	12.1%	9.97%	7.57%
CC(C)N1CCC(N(Cc2ccc(-c3ccc(C(F)(F)F)cc3)cc2)C(=O)Cn2c(CCc3cccc(F)c3F)nc(=O)c3cccnc32)CC1	2.74%	1.97%	0.94%
COc1ccccc1-n1ccnc1SCC(=O)Nc1cc(C(F)(F)F)ccc1Cl	-3.59%	-0.64%	-1.83%
Clc1ccc(/N=C(/NCCCCCCCN/C(=N\c2ccc(Cl)cc2)Nc2ccc(Cl)cc2)Nc2ccc(Cl)cc2)cc1	0.4%	1.89%	-1.85%
